# Measurements from PubChem BioAssay AID430 (Sanford-Burnham Center for Chemical Genomics, 2006).
# Screen size: about 63,000 compounds; about 1,100 (1.7%) were called active. No stated cut-off is given here; in the data, active means cytotoxicity above about 50%; inactive means the rest. Only a selection was taken, and actives are over-represented in it overall. Results with a measured potency or affinity are listed apart.
# Assay: cytotoxicity in HPDE-C7 cells, cell-based, fluorescence, HTS (AID 430);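 further: cells exposed to compound for 48 hours before viability readout; 0% = vehicle and 100% = reference cytotoxic drug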
# Conditions: HPDE-C7 pancreatic duct cells viability, at 10 µM, hits give high values
row,SMILES,cytotoxicity
1,COc1ccccc1-c1cc(C(F)(F)F)nc(S(=O)(=O)CCCC(=O)NC(C)C)n1,28% (inactive)
2,Cc1cc(C(=O)Nc2nnc(C3CCCCC3)s2)cs1,6.3% (inactive)
3,CCOc1ccccc1-n1nnnc1SCC(=O)Nc1cc2oc3ccccc3c2cc1OC,43.6% (inactive)
4,Cc1nc(NC2=NCN(Cc3ccc4c(c3)OCO4)CN2)nc2ccccc12,2.1% (inactive)
5,COc1ccc2[nH]c(C(=O)O)c(CCC(=O)O)c2c1,5.8% (inactive)
6,Cc1cc(NC(=O)CCC(=O)N(c2ccccc2)C(C(=O)NCC2CCCO2)c2cccnc2)no1 (configuration not stated),-0.6% (inactive)
7,COCCCn1c(=S)[nH]c2ccc(N3CCOCC3)cc2c1=O,-10.8% (inactive)
8,CCn1c(SCC(=O)Nc2nc3ccccc3s2)nnc1-c1ccc(OC)cc1,58.5% (active)
9,COC(=O)c1ccc(NC(=O)CCN2CCN(c3ccccc3)CC2)cc1,37.6% (inactive)
10,CCOC(=O)CSc1nc(C)cc(=O)[nH]1,1.4% (inactive)
11,COc1ccc(OC)c(C2CC(=O)c3c([nH]c(C(=O)OCC4CCCO4)c3C)C2)c1 (configuration not stated),8.2% (inactive)
12,CCCOc1ccccc1C1CC(=O)NC2=C1C(=O)CCC2 (configuration not stated),47.3% (inactive)
13,CC1Cc2cc(C(=O)O)ccc2O1 (configuration not stated),-26.7% (inactive)
14,Cc1nn(-c2ccccc2)c(N2CCCC2)c1/C=N/n1cnc2scc(-c3ccccc3)c2c1=O,24.5% (inactive)
15,N#Cc1nc(-c2ccc(OCc3ccccc3)cc2)oc1NCc1cccnc1,0.6% (inactive)
16,O=S(=O)(c1ccccc1Cl)N1CCCC(c2nc(-c3cccnc3)no2)C1 (configuration not stated),2% (inactive)
17,CCCC(=O)Nc1cccc2c1CCCC2,2.9% (inactive)
18,COC(=O)c1ccc(Oc2cc(C)nc(NCc3ccccc3)n2)cc1,-4.2% (inactive)
19,O=C(NCC(=O)N(Cc1ccc(F)cc1)C(C(=O)NC1CCCC1)c1ccco1)c1ccco1 (configuration not stated),-8.4% (inactive)
20,CC(C)(C)c1ccccc1NC(=O)c1ccco1,15% (inactive)
21,COC(=O)c1ccc(CSc2nc(N3CCOCC3)c3c(c2C#N)CC(C)(C)OC3)o1,16.6% (inactive)
22,Cc1nnc2n1N=CC=C(C(C)(C)C)S2,-5.2% (inactive)
23,Cc1cc(-c2ccccc2)c(C#N)c(N)n1,-14.3% (inactive)
24,COc1cccc(C2=CC(c3ccc(N(C)C)cc3)n3ncnc3N2)c1 (configuration not stated),-4.9% (inactive)
25,Cc1ccc2c(c1)CC1(CN2C)C(=O)OC2(CCCCC2)OC1=O,-5.7% (inactive)
26,CSCC[C@@H](Nc1nc(-c2ccccc2)nc2c1oc1ccccc12)C(=O)O,7.2% (inactive)
27,CCc1nnc(NC(=O)c2cccc(OC)c2)s1,-1.7% (inactive)
